The values that follow come from ChEMBL document CHEMBL1961873, “Compounds: GSK PKIS; Assays: Nanosyn kinase panel” (2012).

Structures are written as SMILES.

For assay [1], the target named is Calcium/calmodulin-dependent protein kinase type II subunit alpha (Homo sapiens) (UniProt Q9UQM7). The following applies: at 1 µM.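 Also: reported value is a mean percent inhibition of CAMK2A.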
The target in assay [2] is Calcium/calmodulin-dependent protein kinase type II subunit delta (Homo sapiens) (UniProt Q13557). To be noted: at 0.1 µM.
For assay [3] the target is unchanged. To be noted: at 1 µM.
Assay [4] deals with T1, Calcium/calmodulin-dependent protein kinase type IV (Homo sapiens) (UniProt Q16566).
T1 sequence (whole entry): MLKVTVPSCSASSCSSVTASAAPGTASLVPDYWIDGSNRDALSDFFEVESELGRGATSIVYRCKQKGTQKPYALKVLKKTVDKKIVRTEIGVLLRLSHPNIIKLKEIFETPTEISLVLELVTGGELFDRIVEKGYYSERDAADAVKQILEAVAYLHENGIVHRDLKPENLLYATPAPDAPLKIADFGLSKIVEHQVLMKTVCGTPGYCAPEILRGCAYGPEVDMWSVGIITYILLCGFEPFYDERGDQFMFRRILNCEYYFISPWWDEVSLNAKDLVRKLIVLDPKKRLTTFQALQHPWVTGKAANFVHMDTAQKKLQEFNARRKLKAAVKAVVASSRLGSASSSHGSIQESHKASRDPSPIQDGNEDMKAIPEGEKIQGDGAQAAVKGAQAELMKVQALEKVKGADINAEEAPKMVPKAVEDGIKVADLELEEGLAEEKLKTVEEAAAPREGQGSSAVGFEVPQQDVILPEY
To be noted: at 0.1 µM.

Assay [5] deals with T1, Calcium/calmodulin-dependent protein kinase type IV (Homo sapiens). To be noted: at 1 µM.
In assay [6] the target is T2, Serine/threonine-protein kinase Chk1 (Homo sapiens) (UniProt O14757).
T2 sequence (whole entry): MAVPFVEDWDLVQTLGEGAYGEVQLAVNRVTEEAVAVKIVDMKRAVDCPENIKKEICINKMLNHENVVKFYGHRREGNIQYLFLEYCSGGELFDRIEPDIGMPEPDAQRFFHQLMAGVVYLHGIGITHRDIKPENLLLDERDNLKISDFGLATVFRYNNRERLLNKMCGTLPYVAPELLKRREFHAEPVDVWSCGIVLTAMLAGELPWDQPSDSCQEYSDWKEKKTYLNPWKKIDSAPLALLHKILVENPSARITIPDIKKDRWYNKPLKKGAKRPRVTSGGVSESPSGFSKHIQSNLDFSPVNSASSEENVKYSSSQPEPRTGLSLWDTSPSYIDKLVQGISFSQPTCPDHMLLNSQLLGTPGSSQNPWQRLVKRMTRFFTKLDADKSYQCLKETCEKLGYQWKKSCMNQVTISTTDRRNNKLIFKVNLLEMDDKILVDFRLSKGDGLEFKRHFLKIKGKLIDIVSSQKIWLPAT
The following applies: at 0.1 µM.

The target of assay [7] is T2, Serine/threonine-protein kinase Chk1 (Homo sapiens). The following applies: at 1 µM.
Assay [8] deals with Serine/threonine-protein kinase Chk2 (Homo sapiens) (UniProt O96017). To be noted: at 0.1 µM.
Assay [9] has the same target. The following applies: at 1 µM.
In assay [10] the target is Death-associated protein kinase 1 (Homo sapiens) (UniProt P53355). The following applies: at 0.1 µM.
The target is the same in assay [11]. The following applies: at 1 µM.
For assay [12], the target named is T3, Serine/threonine-protein kinase DCLK2 (Homo sapiens) (UniProt Q8N568).
T3 sequence (whole entry): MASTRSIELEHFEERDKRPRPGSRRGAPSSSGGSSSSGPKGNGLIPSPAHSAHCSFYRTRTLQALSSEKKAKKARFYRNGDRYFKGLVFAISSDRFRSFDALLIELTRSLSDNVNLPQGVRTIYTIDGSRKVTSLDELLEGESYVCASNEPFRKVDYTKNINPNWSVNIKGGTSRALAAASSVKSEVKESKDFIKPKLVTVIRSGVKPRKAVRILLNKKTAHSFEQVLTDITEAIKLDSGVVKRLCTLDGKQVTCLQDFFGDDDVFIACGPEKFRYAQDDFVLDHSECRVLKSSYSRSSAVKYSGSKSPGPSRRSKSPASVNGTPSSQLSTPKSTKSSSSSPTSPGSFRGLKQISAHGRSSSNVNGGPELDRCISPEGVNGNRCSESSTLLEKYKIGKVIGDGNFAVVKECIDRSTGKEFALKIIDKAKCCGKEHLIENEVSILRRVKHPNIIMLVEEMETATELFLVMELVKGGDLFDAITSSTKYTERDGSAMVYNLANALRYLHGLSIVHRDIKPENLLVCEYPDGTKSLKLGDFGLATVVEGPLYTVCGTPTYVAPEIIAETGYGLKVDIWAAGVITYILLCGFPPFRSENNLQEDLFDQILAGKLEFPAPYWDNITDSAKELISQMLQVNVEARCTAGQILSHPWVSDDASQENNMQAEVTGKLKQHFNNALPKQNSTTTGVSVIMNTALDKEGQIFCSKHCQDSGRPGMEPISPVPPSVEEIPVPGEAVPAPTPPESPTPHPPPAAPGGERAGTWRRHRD
The following applies: at 0.1 µM.

Assay [13] addresses T3, Serine/threonine-protein kinase DCLK2 (Homo sapiens). To be noted: at 1 µM.
For assay [14], the target named is MAP kinase-activated protein kinase 2 (Homo sapiens) (UniProt P49137). To be noted: at 0.1 µM.
Assay [15] has the same target. To be noted: at 1 µM.
For assay [16], the target named is MAP kinase-activated protein kinase 3 (Homo sapiens) (UniProt Q16644). To be noted: at 0.1 µM.
The target is the same in assay [17]. The following applies: at 1 µM.
The target of assay [18] is Serine/threonine-protein kinase MARK1 (Homo sapiens) (UniProt Q9P0L2). To be noted: at 0.1 µM.
For assay [19] the target is unchanged. To be noted: at 1 µM.
The target in assay [20] is MAP/microtubule affinity-regulating kinase 3 (Homo sapiens) (UniProt P27448). To be noted: at 0.1 µM.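 Also: mean percent inhibition of MARK3 kinase activity, measured within the GSK PKIS screening panel.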

MAP kinase-activated protein kinase 2 (Homo sapiens), sequence (P49137 whole entry, looked up): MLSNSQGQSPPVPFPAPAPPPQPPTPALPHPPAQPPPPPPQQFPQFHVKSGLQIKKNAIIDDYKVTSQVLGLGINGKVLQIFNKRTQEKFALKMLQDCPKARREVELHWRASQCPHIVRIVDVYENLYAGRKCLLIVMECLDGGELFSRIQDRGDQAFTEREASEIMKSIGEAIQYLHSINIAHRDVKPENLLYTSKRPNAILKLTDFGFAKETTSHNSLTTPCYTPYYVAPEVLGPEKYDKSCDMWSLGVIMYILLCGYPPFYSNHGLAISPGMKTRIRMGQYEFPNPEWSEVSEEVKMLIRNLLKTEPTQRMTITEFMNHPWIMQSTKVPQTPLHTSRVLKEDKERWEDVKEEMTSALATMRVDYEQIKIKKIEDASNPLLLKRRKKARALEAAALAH
Death-associated protein kinase 1 (Homo sapiens), sequence (P53355 whole entry, looked up): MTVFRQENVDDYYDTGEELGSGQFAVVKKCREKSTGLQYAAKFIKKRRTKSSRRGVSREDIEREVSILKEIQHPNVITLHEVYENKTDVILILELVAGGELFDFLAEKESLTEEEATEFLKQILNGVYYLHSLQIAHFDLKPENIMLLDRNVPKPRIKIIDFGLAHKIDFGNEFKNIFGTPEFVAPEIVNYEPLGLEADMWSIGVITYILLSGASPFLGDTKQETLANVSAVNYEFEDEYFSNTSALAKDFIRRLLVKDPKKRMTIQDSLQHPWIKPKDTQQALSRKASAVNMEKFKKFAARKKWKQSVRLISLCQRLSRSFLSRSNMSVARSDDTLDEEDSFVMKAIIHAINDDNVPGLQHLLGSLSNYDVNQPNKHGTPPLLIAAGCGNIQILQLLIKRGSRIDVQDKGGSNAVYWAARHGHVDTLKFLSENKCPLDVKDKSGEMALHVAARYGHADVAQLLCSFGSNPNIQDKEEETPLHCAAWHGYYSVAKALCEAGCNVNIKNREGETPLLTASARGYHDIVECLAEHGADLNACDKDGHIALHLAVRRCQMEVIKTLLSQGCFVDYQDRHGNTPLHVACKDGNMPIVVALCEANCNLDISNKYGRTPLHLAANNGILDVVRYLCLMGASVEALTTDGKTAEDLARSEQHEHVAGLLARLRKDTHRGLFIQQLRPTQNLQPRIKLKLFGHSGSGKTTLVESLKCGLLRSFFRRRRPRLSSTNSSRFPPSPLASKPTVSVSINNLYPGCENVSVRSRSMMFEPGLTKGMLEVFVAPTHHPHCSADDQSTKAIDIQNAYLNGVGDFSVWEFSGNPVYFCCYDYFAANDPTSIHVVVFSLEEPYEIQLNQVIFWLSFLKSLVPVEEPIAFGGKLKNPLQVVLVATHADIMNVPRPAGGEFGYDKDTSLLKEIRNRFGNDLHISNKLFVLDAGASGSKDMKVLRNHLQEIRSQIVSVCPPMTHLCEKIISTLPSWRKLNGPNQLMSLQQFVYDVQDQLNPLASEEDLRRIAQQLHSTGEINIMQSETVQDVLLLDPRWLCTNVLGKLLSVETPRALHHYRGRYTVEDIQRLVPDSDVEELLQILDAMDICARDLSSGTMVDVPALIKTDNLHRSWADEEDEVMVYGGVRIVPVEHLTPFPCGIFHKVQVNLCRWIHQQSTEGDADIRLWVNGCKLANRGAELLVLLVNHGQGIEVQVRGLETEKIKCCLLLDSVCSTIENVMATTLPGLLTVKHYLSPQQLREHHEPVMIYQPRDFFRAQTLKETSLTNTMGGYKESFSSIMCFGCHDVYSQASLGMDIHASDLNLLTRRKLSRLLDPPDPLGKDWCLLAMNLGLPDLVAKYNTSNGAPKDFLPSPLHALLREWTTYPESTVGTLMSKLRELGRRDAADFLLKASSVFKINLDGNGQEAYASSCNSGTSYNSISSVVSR
Serine/threonine-protein kinase MARK1 (Homo sapiens), sequence (Q9P0L2 whole entry, looked up): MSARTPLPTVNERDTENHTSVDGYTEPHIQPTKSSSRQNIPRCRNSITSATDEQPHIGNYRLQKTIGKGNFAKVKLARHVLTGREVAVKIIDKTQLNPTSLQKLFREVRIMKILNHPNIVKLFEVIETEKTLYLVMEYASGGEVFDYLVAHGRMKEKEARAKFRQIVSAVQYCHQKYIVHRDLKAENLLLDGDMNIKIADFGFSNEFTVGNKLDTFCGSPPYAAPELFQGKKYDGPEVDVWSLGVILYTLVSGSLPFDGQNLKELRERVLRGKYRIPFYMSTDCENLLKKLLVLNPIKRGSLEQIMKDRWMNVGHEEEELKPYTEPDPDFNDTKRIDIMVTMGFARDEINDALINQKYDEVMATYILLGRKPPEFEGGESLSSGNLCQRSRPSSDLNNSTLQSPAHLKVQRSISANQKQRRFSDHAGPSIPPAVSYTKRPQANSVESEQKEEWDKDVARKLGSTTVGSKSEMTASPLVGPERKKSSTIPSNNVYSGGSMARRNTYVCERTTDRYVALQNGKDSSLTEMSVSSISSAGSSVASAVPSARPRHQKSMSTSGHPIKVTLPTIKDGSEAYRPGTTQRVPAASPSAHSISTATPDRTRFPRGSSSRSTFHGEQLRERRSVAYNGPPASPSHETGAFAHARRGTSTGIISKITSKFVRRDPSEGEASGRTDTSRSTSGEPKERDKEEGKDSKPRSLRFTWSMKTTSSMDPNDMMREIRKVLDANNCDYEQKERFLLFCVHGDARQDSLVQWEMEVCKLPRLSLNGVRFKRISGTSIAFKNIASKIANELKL
Serine/threonine-protein kinase Chk2 (Homo sapiens), sequence (O96017 whole entry): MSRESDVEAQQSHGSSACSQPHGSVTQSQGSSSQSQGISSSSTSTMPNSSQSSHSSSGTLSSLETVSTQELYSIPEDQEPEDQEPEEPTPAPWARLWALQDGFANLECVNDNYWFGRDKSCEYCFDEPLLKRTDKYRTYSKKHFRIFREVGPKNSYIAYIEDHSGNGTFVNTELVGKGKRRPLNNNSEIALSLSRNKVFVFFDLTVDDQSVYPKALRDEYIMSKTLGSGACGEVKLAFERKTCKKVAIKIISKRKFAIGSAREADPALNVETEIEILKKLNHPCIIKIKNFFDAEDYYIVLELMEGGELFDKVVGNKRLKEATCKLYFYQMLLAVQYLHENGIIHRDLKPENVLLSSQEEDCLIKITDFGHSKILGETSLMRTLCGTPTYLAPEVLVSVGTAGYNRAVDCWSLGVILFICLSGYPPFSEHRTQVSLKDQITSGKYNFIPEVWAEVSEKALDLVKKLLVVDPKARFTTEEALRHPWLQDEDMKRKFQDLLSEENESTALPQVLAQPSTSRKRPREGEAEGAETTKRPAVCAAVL
Calcium/calmodulin-dependent protein kinase type II subunit alpha (Homo sapiens), sequence (Q9UQM7 whole entry): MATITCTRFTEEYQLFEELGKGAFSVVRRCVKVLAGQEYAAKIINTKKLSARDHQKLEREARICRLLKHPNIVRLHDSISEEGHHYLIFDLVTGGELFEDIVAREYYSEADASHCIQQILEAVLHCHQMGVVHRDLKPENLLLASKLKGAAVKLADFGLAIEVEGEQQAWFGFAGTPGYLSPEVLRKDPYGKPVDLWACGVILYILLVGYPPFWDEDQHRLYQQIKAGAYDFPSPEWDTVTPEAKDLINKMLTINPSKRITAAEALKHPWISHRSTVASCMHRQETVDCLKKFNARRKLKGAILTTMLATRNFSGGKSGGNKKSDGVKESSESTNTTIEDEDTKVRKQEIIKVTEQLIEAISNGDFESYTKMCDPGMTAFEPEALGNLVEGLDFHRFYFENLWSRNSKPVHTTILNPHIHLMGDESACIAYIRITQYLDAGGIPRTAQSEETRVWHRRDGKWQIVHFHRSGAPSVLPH
Calcium/calmodulin-dependent protein kinase type II subunit delta (Homo sapiens), sequence (Q13557 whole entry): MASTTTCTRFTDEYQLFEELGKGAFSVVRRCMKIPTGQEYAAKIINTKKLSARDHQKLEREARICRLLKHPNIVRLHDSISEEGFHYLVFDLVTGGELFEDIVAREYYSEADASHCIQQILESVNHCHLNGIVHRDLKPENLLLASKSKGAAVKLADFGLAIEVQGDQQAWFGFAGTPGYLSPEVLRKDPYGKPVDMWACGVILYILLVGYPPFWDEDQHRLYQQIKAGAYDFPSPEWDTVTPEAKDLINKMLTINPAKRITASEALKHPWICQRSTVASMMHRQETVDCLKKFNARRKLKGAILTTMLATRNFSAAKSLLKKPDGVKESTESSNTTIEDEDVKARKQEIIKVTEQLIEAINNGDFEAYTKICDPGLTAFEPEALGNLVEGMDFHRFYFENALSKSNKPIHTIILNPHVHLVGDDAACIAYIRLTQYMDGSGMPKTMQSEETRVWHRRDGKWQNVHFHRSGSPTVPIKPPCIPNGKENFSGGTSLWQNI
MAP kinase-activated protein kinase 3 (Homo sapiens), sequence (Q16644 whole entry, looked up): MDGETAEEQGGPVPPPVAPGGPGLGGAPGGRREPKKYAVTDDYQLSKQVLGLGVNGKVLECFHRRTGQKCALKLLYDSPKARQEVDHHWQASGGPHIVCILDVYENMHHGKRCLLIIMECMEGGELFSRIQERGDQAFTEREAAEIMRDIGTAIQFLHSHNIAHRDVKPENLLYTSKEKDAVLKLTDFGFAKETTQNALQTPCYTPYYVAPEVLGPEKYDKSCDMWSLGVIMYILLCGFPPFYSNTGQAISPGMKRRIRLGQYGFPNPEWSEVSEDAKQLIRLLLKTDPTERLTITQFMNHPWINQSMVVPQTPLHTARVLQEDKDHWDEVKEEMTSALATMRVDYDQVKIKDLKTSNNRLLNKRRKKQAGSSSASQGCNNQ

In the case of `CC(C)COC(=O)c1ccc2c(c1)/C(=C/Nc1ccc(S(N)(=O)=O)cc1)C(=O)N2`, the inhibition (commonly the change of the read-out against control, counted positive when it falls) in [1] came out at 17.5%; in assay [2], 4.43%; in assay [3] it was 36.7%; in assay [4], 1.85%; in assay [5] it was 3.51%; in assay [6], 0.91%. Also, the inhibition is 18.1% in assay [7]; -0.46% in assay [8]; 13.5% in assay [9]; -2.01% in assay [10]; 3.08% in assay [11]; -2.21% in [12]. In addition, the inhibition in [13] is 10.2%; in assay [14], -0.97%; in [15], -1.28%; in assay [16], -2.74%; in assay [17], -2.61%; in assay [18], 42.7%. For the same compound, the values for the inhibition in assay [19] and in assay [20] were 87.1% and 33.3%, respectively.
On to `Fc1ccc(-c2nn3ncccc3c2-c2ccnc(Nc3ccc4c(c3)OCCO4)n2)cc1`, for which the inhibition in assay [1] was 4.05%; in assay [2], 3.8%; in assay [3] it was 5.51%; in assay [4], 0.98%; in [5], 1.52%; in assay [6], 1.26%. In addition, the inhibition in [7] was -1.02%; in [8], 3.9%; in [9], 5.77%; in [10], 0.23%; in assay [11], 2.12%; in assay [12], 1.43%. Further, the inhibition in assay [13] is -0.42%; in assay [14], 1.56%; in [15], 1.39%; in [16], 34.4%; in assay [17], 37.8%; in assay [18] it was 1.97%. The inhibition in assay [19] was found to be 3.47%; in assay [20], 4.24%.
On to `Nc1nc(-c2ccc(F)cc2)c(-c2ccc3ncccc3n2)s1`, for which the inhibition in assay [1] was 4.65%; in assay [2], 4.16%; in assay [3], 4.81%; in assay [4], -0.44%; in assay [5] it was -0.24%; in [6], 3.9%. The inhibition was 5.94% in assay [7]; 3.09% in [8]; 4.06% in assay [9]; 4.26% in [10]; 4.25% in assay [11]; 1.89% in assay [12]. Besides, the inhibition in assay [13] is 1.19%; in assay [14] it was 2.16%; in assay [15], 1.53%; in assay [16], 11.3%; in assay [17], 24.6%; in assay [18], 4.82%. The results for the inhibition in assay [19] and in assay [20] were 7.14% and 3.4%, respectively.
Turning to `CCN1CCC(CC(=O)Nc2n[nH]c3nnc(-c4cccc(F)c4F)cc23)CC1`, the inhibition in assay [1] is -0.76%; in assay [2], 2.44%; in assay [3], 0.77%; in [4] it was 2.76%; in [5] it was -0.58%; in assay [6] it was 1.72%. For the same compound, the inhibition in [7] is -1.03%; in assay [8], 1.92%; in [9] it was 0.24%; in assay [10] it was 3.62%; in assay [11] it was 3.28%; in assay [12], -0.85%. In addition, the inhibition in [13] was 1.18%; in [14], 1.15%; in [15], 0.52%; in assay [16], 1.74%; in assay [17], 0.62%; in [18] it was 1.89%. The inhibition in [19] worked out at 2.48%; in assay [20] it was 2.14%.
Turning to `Fc1ccc(-c2cc(-c3c[nH]nc3-c3ccccn3)ccn2)cc1`, the inhibition is 2.33% in assay [1]; 2.86% in assay [2]; 4.06% in assay [3]; -2.35% in assay [4]; -4.94% in assay [5]; 1.21% in assay [6]. Further, the inhibition in [7] was -0.75%; in assay [8] it was 4.88%; in assay [9] it was 5.9%; in assay [10], 0.73%; in assay [11] it was 3.05%; in [12], 1.09%. Moreover, the inhibition in [13] is -1.86%; in [14], 2.53%; in [15] it was 2.72%; in assay [16] it was 7.67%; in [17], 18.4%; in assay [18], 4.11%. Besides, the inhibition worked out at 3.39% in assay [19] and 2.52% in assay [20].
`Fc1ccc(-c2nn3ccccc3c2-c2ccncc2)cc1`: the inhibition amounted to 0.25% in [1]; 0.43% in [2]; 2.99% in [3]; 1.16% in [4]; 1.98% in [5]; 0.22% in [6]. In addition, the inhibition in assay [7] was -0.04%; in assay [8], -0.38%; in [9], 0.19%; in assay [10], 0.72%; in assay [11] it was 0.99%; in [12], 1.01%. The inhibition in assay [13] is -2.66%; in assay [14] it was 0.22%; in assay [15] it was 0%; in assay [16] it was 14.4%; in assay [17] it was 28.4%; in assay [18] it was 1.76%. For the same compound, the results for the inhibition in [19] and in [20] were 2.2% and 1%, respectively.
For the compound `CN1CCC(n2cnc(-c3ccc(F)cc3)c2-c2ccnc(N)n2)CC1`, the inhibition was 2.5% in assay [1]; -0.04% in assay [2]; 4.76% in assay [3]; -0.06% in assay [4]; 0.61% in assay [5]; 0.82% in [6]. Further, the inhibition in assay [7] is -1.42%; in [8], 1.28%; in assay [9], 9.16%; in [10], 2.13%; in [11], 2.09%; in assay [12] it was 0.59%. For the same compound, the inhibition in [13] came to 1.94%; in [14] it was 0.99%; in assay [15], 0.33%; in [16] it was 17.1%; in [17], 33.5%; in [18] it was 1.8%. Moreover, the inhibition stood at 6.88% in assay [19] and 0.93% in assay [20].
